Source: PubChem BioAssay (NCATS)

The compounds below were run against Lysosomal acid glucosylceramidase (Homo sapiens) (UniProt P04062) (assay: Glucocerebrosidase-p2 (AID 348)). Settings: purified GBA, blue fluorogenic substrate, 40 min; in the data active = potency below about 10 µM; inactive = the rest.
Excerpt: Beta-glucocerebrosidase catalyzes the hydrolysis of beta-glucocerebroside to glucose and ceramide. The inherited deficiency of beta-glucocerebrosidase results in Gaucher disease, which is characterized by a wide variety of symptoms including hepatosplenomegaly, anemia, thrombocytopenia, bony lesions and bone marrow infiltration with characteristic storage cells, known as Gaucher cells. There are also forms of the disorder affecting the central nervous system. Patients with the same genotypes can manifest with diverse clinical presentations and it is believed that improper folding and trafficking of beta-glucocerbrosidase may contribute to the phenotypes observed.
Low molecular weight molecules, acting as chaperones, may potentially restore trafficking of misfolded beta-glucocerebrosidase from the endoplasmic reticulum to the lysosomes, thereby enhancing functional lysosomal beta-glucocerebrosidase activity.
Using normal beta-glucocerebrosidase, an assay was developed to screen for small molecule inhibitors that could potentially act as molecular chaperones on the mutant forms [developed with NIH investigator Dr. Ellen Sidransky#s laboratory]. Two pro-fluorescent substrates were chosen for two screens against a small molecule library. One beta-glucocerebrosidase assay used Resorufin beta-D-Glucopyranoside (Marker Gene Technology Inc.), generating a red fluorescent product. The second assay used […] fluorescent product. The Km for the Resorufin beta-D-Glucopyranoside and Fluorescein di-beta-D-Glucopyranoside were determined to be 71.2 uM and 855 uM, respectively. The IC50 values of Conduritol B Epoxide, a known glucocerebrosidase inhibitor, were determined to be 87.5 uM and 117 uM, respectively. The use of two difference pro-fluorescent substrates in the screens helped to eliminate false positives. All compounds were screened in a titration series resulting in AC50s (e.g., IC50s or EC50s). Data normalization and AC50 calculations were accomplished using GeneData software.
NCGC Assay Protocol Summary
Both enzyme and substrate were diluted in buffer composed of 50mM citric acid/KH2PO4, 10mM sodium taurocholate and 0.01% tween-20 at pH 5.9. The final concentration of the enzyme was 0.2 nM in both assays. The compound library was titrated in 7 to 15 concentrations for the primary screens with a final concentration ranging from 0.6 nM to 50 uM. This particular assay protocol is for the "blue" substrate, and it was performed in 1536-well plate format as follows:
Blue fluorescence substrate assay:
1 uL substrate (final concentration of 80 uM)
Incubate at room temperature (RT) for 40 minutes
3 uL stop solution (1 M NaOH and 1 M glycine in water)
Read the plate in Viewlux plate reader (Ex=365(10) and Em=440(10)).
Potency is the fitted concentration of half-maximal effect.

Chain of Lysosomal acid glucosylceramidase (Homo sapiens) (P04062 whole entry, looked up): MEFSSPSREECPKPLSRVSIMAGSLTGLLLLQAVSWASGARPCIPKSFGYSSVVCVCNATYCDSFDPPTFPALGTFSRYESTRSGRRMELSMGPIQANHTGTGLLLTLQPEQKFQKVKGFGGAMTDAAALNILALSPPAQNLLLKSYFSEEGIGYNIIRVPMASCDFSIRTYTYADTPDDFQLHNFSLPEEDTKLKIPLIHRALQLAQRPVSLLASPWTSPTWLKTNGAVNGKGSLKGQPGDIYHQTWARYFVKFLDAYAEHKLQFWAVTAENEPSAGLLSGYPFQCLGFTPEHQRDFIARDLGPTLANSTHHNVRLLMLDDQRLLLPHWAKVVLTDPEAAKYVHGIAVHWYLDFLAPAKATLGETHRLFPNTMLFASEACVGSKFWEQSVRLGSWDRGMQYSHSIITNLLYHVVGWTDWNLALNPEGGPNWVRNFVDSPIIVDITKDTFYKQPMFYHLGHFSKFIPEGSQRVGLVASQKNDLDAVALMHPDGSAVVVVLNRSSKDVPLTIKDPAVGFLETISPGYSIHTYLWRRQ

Potency, inactive:
CCCCC[C@@H](O)[C@@H]1C(=O)O[C@@H](C)[C@@H](O)\C=C/C=C\C=C/C=C\C=C(\C)[C@H](O)C[C@H](O)C[C@H](O)C[C@H](O)C[C@H](O)C[C@H](O)C[C@@H]1O > 11.4 µM
Cc1cc2ccc(OC(=O)c3ccc(N=C(N)N)cc3)cc2oc1=O > 11.4 µM
O=C(O)[C@@H](Cc1c[nH]c2ccccc12)C(=O)NO > 11.4 µM
O[C@@H](c1cc([C@@]23C[C@H]4CC[C@@H]2C[C@H](C4)C3)nc2c(Cl)cc(Cl)cc12)[C@@H]1CCCCN1 > 11.4 µM
Oc1cc(O)c2c(c1)O[C@@H](c1ccc(O)c(O)c1)[C@H](O[C@@]1(c3cc(O)c(O)c(O)c3)Oc3cc(O)cc(O)c3[C@H](O)[C@@H]1O)C2 > 11.4 µM
Cc1cc(C)c2c(SCc3ccc(Cl)cc3Cl)nc(N)nc2n1 > 11.4 µM
Cc1ccc(S(=O)(=O)N[C@H](CN)C(=O)O)cc1 > 11.4 µM
O=C(N/N=C\c1ccc2c(c1)CCC2)c1ccccc1O > 11.4 µM
O=P(O)(CCP(=O)(O)c1ccccc1)c1ccccc1 > 11.4 µM
O=C1C(=O)c2ccccc2C(O)=C1Cc1ccccc1 > 11.4 µM
O=C(O)c1ccc(NCc2nc3cc4ccccc4cc3[nH]2)cc1 > 11.4 µM
COc1cc(Cl)c(CC(=O)c2c[nH]c3ccccc23)cc1OC > 11.4 µM
c1cncc(-c2cc(-c3cc(-c4cccnc4)n[nH]3)[nH]n2)c1 > 11.4 µM
O=c1[nH]c(SCc2c(Cl)c(Cl)c(Cl)c(Cl)c2Cl)nc(=S)[nH]1 > 11.4 µM
CN(C)CCCNc1cc(O)c2c(c1O)C(=O)c1ccccc1C2=O > 11.4 µM
Cc1ncn(-c2ccccc2O)c1C > 11.4 µM
C[C@@]12C[C@H](O)[C@@H]3[C@H](CCC4=CC(=O)CC[C@]43C)[C@H]1CC[C@@H]2c1csc(-c2ccccc2)n1 > 11.4 µM
O=C(NCc1cccnc1)[C@@H]1[C@@H](C(=O)O)[C@H]2CC[C@@H]1O2 > 11.4 µM
O=S(=O)(O)c1ccc(N=Nc2ccccc2)cc1 > 11.4 µM
O=C(O)/C(Cc1cn[nH]n1)=N\O > 11.4 µM
Cc1cnc(CNc2nc(-c3cccnc3)nc3ccccc23)cn1 > 11.4 µM
CC(C)(C)CNCCO > 11.4 µM
Clc1cccc(Cl)c1C(Nc1nncs1)Nc1nncs1 > 11.4 µM
O=S(=O)(O)c1cc(N=Nc2cccc3ccccc23)c(O)c2ncccc12 > 11.4 µM
O=C(O)c1ccc(/C=N\N=C2c3ccccc3-c3ccccc32)cc1 > 11.4 µM
O=S(=O)(c1ccc2ccccc2c1)N1CCN(S(=O)(=O)c2ccc3ccccc3c2)CC1 > 11.4 µM
c1ccc2c(c1)nnn2CN1CCOCC1 > 11.4 µM
O=C(O)/C=C(/C(=O)O)[C@]12CCN3CC4=CCO[C@@H]5CC(=O)N[C@@H]1[C@H]5[C@H]4C[C@H]32 > 11.4 µM
Nc1ccc(-c2ccc(Nc3cc(S(=O)(=O)O)c(N)c4c3C(=O)c3ccccc3C4=O)cc2)c(S(=O)(=O)O)c1 > 11.4 µM
O=C(O)NCc1ccccc1 (tested in a mixture with another compound) > 11.4 µM
COc1cccc2c1[C@H](CO)N1[C@H](C#N)[C@@H]3C[C@H](C(=O)O)[C@@H]([C@@H]1C2)N3C > 11.4 µM
Cc1cccc(CNc2ncnc3ccc(-c4ccc(C(=O)N(C)C)cc4)cc23)c1 > 11.4 µM
CN1CCN(CCCN)CC1 > 11.4 µM
Cn1ccnc1C[C@@](C)(O)c1ccccc1 > 11.4 µM
Sc1ccc2ccccc2c1CNCc1ccccc1 > 11.4 µM
COc1cccc(Nc2ncc3nc(-c4ccccc4)c(=O)n(C4CC4)c3n2)c1 > 11.4 µM
COc1cc2ccc([C@H](C)NCC#N)cc2cc1OC > 11.4 µM
O=C(O)CSc1cc(-c2ccccc2)nc2ccccc12 > 11.4 µM
Cc1cc(OCC(=O)O)c(Cl)cc1Cl > 11.4 µM
CCN1CCC(O)([C@H](C(=O)O)c2ccccc2)CC1 > 11.4 µM
